# Data published in the supplement of paper PMC8728848.
# Only a selection was taken, and the strongest signals are over-represented in it overall.
# B1: TLEC1 (Arabidopsis thaliana), Q9C5Q9 (protein)
# chain: MSGASSVSSICSSNVSLIPTGPQVFINFRGKDLRKGFMSFLKPALKKEKINVFIDEQEERGKYLISLFDTIGESKIALVIFSEGYCESHWCMDELVKIKEYMDQNRLIIIPIFYRLDLDVVKDLTGKFGDNFWDLVDKYQPEPKKLHKWTEALFSVCELFSLILPKHSDISDRDFVKSIVKAVKKVQKNFFQRRNGEIEYQDFSVPACKLTITMHESPNEEAVQVTVLNEFYQMKNQSPVPSYEFKFWVDLTRPKGNVFMIDARDLSIAWSEDSNHWTWLPLPNQNSNESVMEIAFLKSASWLDVAGKFDTRYLTPRTRYEVVFVVKLEYTFEWETLVKLKLDLPNTWEKPQEQSVDMFDYISDQWLDIPVGEFTTSKKNVGEISFAMYEHECQLWKSGLFVKGVTIRPKY
# Assays:
# Assay in all cases: glycan array binding signal (z-score within array); higher = stronger binding
# Conditions in all cases: glycan notation: IUPAC condensed, linker removed
# [1] = biological target: Fuc(a1-2)Gal(b1-3)GalNAc(b1-3)Gal
# Method in brief: (§1)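 Negative Z-scores can be read as non-binding. The Z-score is calculated within each array and then averaged across arrays of one protein sequence at different concentrations or buffers and across linkers. Arrays, 3228 in all, were curated from the Consortium for Functional Glycomics database and kept only where the protein sequence was available.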
# [2] = biological target: Fuc(a1-2)Gal(b1-3)[Fuc(a1-4)]GlcNAc
# Method in brief: as §1
# Fuc(a1-2)Gal(b1-4)Glc = biological target: Fuc(a1-2)Gal(b1-4)Glc
# Method in brief: as §1
# [3] = biological target: Fuc(a1-2)Gal(b1-4)GlcNAc(b1-3)Gal(b1-4)GlcNAc
# Method in brief: as §1
# [4] = biological target: Fuc(a1-2)Gal(b1-4)[Fuc(a1-3)]GalNAc(b1-3)Gal(b1-4)[Fuc(a1-3)]GlcNAc
# Method in brief: as §1
# Fuc(a1-2)[Gal(a1-3)]Gal = biological target: Fuc(a1-2)[Gal(a1-3)]Gal
# Method in brief: as §1
# [5] = biological target: Fuc(a1-2)[Gal(a1-3)]Gal(b1-4)Glc
# Method in brief: as §1
# [6] = biological target: Fuc(a1-2)[GalNAc(a1-3)]Gal(b1-3)GlcNAc
# Method in brief: as §1
# Fuc(a1-3)GlcNAc = biological target: Fuc(a1-3)GlcNAc
# Method in brief: as §1
# [7] = biological target: Gal(a1-3)[Gal(a1-4)]Gal(b1-4)GlcNAc
# Method in brief: as §1
# Gal(a1-4)Gal(b1-4)GalNAc = biological target: Gal(a1-4)Gal(b1-4)GalNAc
# Method in brief: as §1
# [8] = biological target: Gal(b1-3)[GlcNAc(b1-6)]GalNAc
# Method in brief: as §1
# Gal(b1-4)GlcNAc = biological target: Gal(b1-4)GlcNAc
# Method in brief: as §1
# Gal3S(b1-4)Glc6S = biological target: Gal3S(b1-4)Glc6S
# Method in brief: as §1
# Gal3S6S(b1-4)GlcNAc6S = biological target: Gal3S6S(b1-4)GlcNAc6S
# Method in brief: as §1
# Gal6S(b1-4)Glc6S = biological target: Gal6S(b1-4)Glc6S
# Method in brief: as §1
# GalNAc(a1-3)Gal = biological target: GalNAc(a1-3)Gal
# Method in brief: as §1
# Glc(a1-4)Glc = biological target: Glc(a1-4)Glc
# Method in brief: as §1
# [9] = biological target: GlcNAc(b1-2)Gal(b1-3)GlcNAc
# Method in brief: as §1
# [10] = biological target: Man(a1-2)Man(a1-2)Man(a1-3)Man
# Method in brief: as §1
# [11] = biological target: Man(a1-2)Man(a1-2)Man(a1-3)[Man(a1-2)Man(a1-6)[Man(a1-3)]Man(a1-6)]Man(b1-4)GlcNAc(b1-4)GlcNAc
# Method in brief: as §1
# Man(a1-3)[Man(a1-6)]Man = biological target: Man(a1-3)[Man(a1-6)]Man
# Method in brief: as §1
# [12] = biological target: Neu5Ac(a2-3)Gal(b1-3)[Fuc(a1-4)]GlcNAc
# Method in brief: as §1
# [13] = biological target: Neu5Ac(a2-3)Gal(b1-4)[Fuc(a1-3)]GlcNAc6S
# Method in brief: as §1
# [14] = biological target: Neu5Ac(a2-3)[GalNAc(b1-4)]Gal(b1-4)Glc
# Method in brief: as §1
binder,measurement,setting,value
B1,glycan array binding signal (z-score),[1],0.538
same,glycan array binding signal (z-score),[2],-0.075
same,glycan array binding signal (z-score),Fuc(a1-2)Gal(b1-4)Glc,1.08
same,glycan array binding signal (z-score),[3],0.966
same,glycan array binding signal (z-score),[4],1.49
same,glycan array binding signal (z-score),Fuc(a1-2)[Gal(a1-3)]Gal,-0.268
same,glycan array binding signal (z-score),[5],-0.089
same,glycan array binding signal (z-score),[6],0.897
same,glycan array binding signal (z-score),Fuc(a1-3)GlcNAc,1.82
same,glycan array binding signal (z-score),[7],-0.228
same,glycan array binding signal (z-score),Gal(a1-4)Gal(b1-4)GalNAc,-0.13
same,glycan array binding signal (z-score),[8],-0.317
same,glycan array binding signal (z-score),Gal(b1-4)GlcNAc,-0.385
same,glycan array binding signal (z-score),Gal3S(b1-4)Glc6S,1.16
same,glycan array binding signal (z-score),Gal3S6S(b1-4)GlcNAc6S,12.3
same,glycan array binding signal (z-score),Gal6S(b1-4)Glc6S,1.65
same,glycan array binding signal (z-score),GalNAc(a1-3)Gal,-0.288
same,glycan array binding signal (z-score),Glc(a1-4)Glc,-0.148
same,glycan array binding signal (z-score),[9],-0.386
same,glycan array binding signal (z-score),[10],-0.005
same,glycan array binding signal (z-score),[11],-0.509
same,glycan array binding signal (z-score),Man(a1-3)[Man(a1-6)]Man,-0.105
same,glycan array binding signal (z-score),[12],-0.525
same,glycan array binding signal (z-score),[13],-0.464
same,glycan array binding signal (z-score),[14],-0.46
